28 molecules from PubChem BioAssay (NCATS) can be followed below.

Test [1] addresses Cytochrome P450 2C19 (Homo sapiens) (UniProt P33261). Briefly: qHTS Assay for Inhibitors and Substrates of Cytochrome P450 2C19 (AID 899). Also: nearly all actives have a fitted effect of over 60% in size. Also: potency is read from the fitted curve at half-maximal effect. The gist of the method: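 Luminescence readout of luciferin formed from 10uM Luciferin-H EGE (KM level) by 5 nM CYP2C19 in 50mM KPO4. 60 min NADPH-driven reaction at 37C after 10 min compound preincubation; data scaled to 57uM ketoconazole inhibition.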

Test [2] is described as follows: qHTS Assay for Identification of Small Molecule Agonists for Thrombopoietin (TPO) Signaling Pathway (AID 917). Also: % is scaled to controls: 0 for no effect and ±100 for the full control effect. The gist of the method:
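First, Ba/F3 cells with human TPO receptor were held overnight without IL-3. Next, compounds and TPO (26 pM final) were added. After 24 hrs at 37 C, luciferase detection reagent was added and luminescence measured following 10 min at room temperature.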
(In general: In qHTS, concentration-response curves come from the screen itself.)

For test [3], the target named is Muscarinic acetylcholine receptor M1 (Rattus norvegicus) (UniProt P08482). Kind of test: qHTS Assay for Antagonists of Acetylcholine Muscarinic M1 Receptor: Kinetic Measurement of Intracellular Calcium Response (AID 943).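 Also: Fluo-4 calcium signal as peak divided by basal fluorescence over 4 min; series mostly up to about 35 µM; nearly all actives have a fitted effect of over 75% in size.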 The gist of the method:
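Quantitative HTS in CHO-M1 (rat receptor) cells: 10 min compound exposure ahead of 100 nM carbachol, Fluo-4 fluorescence followed 4 min, value expressed as peak-to-basal ratio.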

The target is the same in test [4]. Briefly: qHTS Assay for Antagonists of Acetylcholine Muscarinic M1 Receptor: Measurement of IP-One Response (AID 944). Also: nearly all actives have a fitted effect of over 75% in size. Summed up: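 Antagonism was measured as loss of carbachol-driven (EC80) IP1 accumulation in CHO cells carrying rat M1, using a homogeneous IP-One TR-FRET kit read at 620 and 665 nm.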
In test [5] the target is Pyruvate kinase (Leishmania mexicana) (UniProt Q27686). Briefly: qHTS Validation Assay for Inhibitors of Leishmania Mexicana Pyruvate Kinase (AID 945).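 Also: 0% = DMSO only neutral control wells.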 Summed up: (§1)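 Mutant LmPYK (E451W), 0.2 nM, plus 0.5 mM PEP and 0.1 mM ADP in 50 mM imidazole pH 7.2 containing 0.01% Tween 20 and 0.05% BSA. Incubated 1 h at room temperature; luminescence via PKLight, normalized to DMSO.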

Test [6] concerns the target Pyruvate kinase PKM (Homo sapiens) (UniProt P14618). Kind of test: qHTS Assay for Activators of Human Muscle Pyruvate Kinase (AID 954; active = well fitted curve in the direction sought with a large enough effect, not every such curve was filed as active;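 also: 0% = uninhibited enzyme and -100% = no enzyme or full thiadiazolimine inhibition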). Summed up:
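A coupled luminescent readout tracked ATP made from ADP by purified PKM2. Final conditions included 0.1 nM enzyme, PEP and ADP at 0.5 and 0.1 mM, pH 7.2 imidazole buffer with BSA, and a one-hour room-temperature reaction.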

Test [7] is described as follows: qHTS Assay for Identification of Small Molecule Antagonists for Thrombopoietin (TPO) Signaling Pathway (AID 918). Also: potency is read from the fitted curve at half-maximal effect; nearly all actives have a fitted effect of over 60% in size. The conditions noted are these: TPO-dependent cell signaling reporter, antagonist mode. Summed up:
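Antagonist mode at EC50 TPO (26 pM) in IL-3-free medium; murine Ba/F3 cells with human TPO receptor and GPIIb-promoter luciferase, 24 hrs at 37 C before luminescent detection.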

The nature of test [8]: Confirmation and Secondary Assay for Modulators of Hemoglobin Beta Chain Splicing at IVS2 654 locus (AID 910).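 Also: HeLa cells stably carrying EGFP split by mutant beta-globin IVS2-654 intron; per-well total GFP intensity by laser scanning cytometry after 2-day treatment.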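 Also: potency is read from the fitted curve at half-maximal effect; potency of activators that raise GFP signal by restoring correct splicing.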 The gist of the method:
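Readout: per-well total peak green fluorescence (488 nm ex, 500–520 nm em) from objects 5–250 µm, reflecting correct splicing of an EGFP-654 reporter. Compounds were applied for 2 days at 37 °C to overnight-plated HeLa EGFP-654 cells; controls were DMSO and 500 nM IVS2-654 PNA.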

Test [9] can be described thus: Confirmation and Secondary Assay for Modulators of Hemoglobin Beta Chain Splicing at IVS2 705 locus (AID 930).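 Also: HeLa cells stably expressing the EGFP-705 splicing reporter; GFP fluorescence per well restored by corrected splicing of the IVS2-705 intron in EGFP; series mostly up to about 46 µM; % of control where 0% means no effect.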 The gist of the method:
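Stable HeLa line with EGFP disrupted by mutant beta-globin intron 2 (705). Overnight attachment, then 2 days of compound at 37C, 5% CO2. Signal: peak GFP intensity summed over objects 5-250 µm.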

The nature of test [10]: qHTS Assay for Identification of Small Molecule Agonists for Hypoxia Response Element Signaling Pathway (AID 914; active = well fitted activation curve with a large enough effect in the signal ratio, with a control signal flat, not every such curve was filed as active; the % refers to the signal ratio; also: potency is read from the fitted curve at half-maximal effect; as to activation: % of control where 0% means no effect). The conditions noted are these: ME-180 (cervical carcinoma) HRE-bla reporter, beta-lactamase ratio, CoCl2, 17 h; activation: stronger effect = higher value. Summed up:
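Reporter activity (beta-lactamase, CCF4 460nm/530nm ratio) in HRE-bla ME-180 cells is recorded after 17 h compound exposure with EC50 CoCl2 at 37 degrees Celsius. AC50 values come from titration data.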

For test [11], the target named is Pyruvate kinase (Leishmania mexicana) (UniProt Q27686). Kind of test: qHTS Validation Assay for Activators of Leishmania Mexicana Pyruvate Kinase (AID 959). Summed up:
as §1

Values without a mark were called inactive. Results filed as inconclusive are left out. The source made the active and inactive calls. Unless noted, calls follow the shape of the dose curve; as a rule, active = well fitted curve in the direction sought with a large enough effect; inconclusive = small, poorly fitted or top-dose-only effect, or another doubt; inactive = no such curve, though single readings can be large; an effect the other way counts as inactive or inconclusive. Residues, ends and D or L forms follow the SMILES beside them. *: point of attachment. Cbz = O=C(OCc1ccccc1)*

Muscarinic acetylcholine receptor M1 (Rattus norvegicus), sequence (P08482 whole entry, looked up): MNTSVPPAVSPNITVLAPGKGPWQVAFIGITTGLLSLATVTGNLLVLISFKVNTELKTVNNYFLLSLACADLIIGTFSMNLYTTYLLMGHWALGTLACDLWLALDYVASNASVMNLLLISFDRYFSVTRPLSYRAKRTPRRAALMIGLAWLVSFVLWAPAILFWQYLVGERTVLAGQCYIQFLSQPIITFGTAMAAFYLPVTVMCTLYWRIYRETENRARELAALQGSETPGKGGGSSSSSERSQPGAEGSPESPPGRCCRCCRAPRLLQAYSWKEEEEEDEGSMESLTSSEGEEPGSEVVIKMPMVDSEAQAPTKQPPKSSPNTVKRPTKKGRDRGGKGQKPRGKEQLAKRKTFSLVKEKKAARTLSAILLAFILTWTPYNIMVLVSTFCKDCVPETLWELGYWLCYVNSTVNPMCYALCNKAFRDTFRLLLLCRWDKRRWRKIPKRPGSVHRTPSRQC
Cytochrome P450 2C19 (Homo sapiens), sequence (P33261 whole entry, looked up): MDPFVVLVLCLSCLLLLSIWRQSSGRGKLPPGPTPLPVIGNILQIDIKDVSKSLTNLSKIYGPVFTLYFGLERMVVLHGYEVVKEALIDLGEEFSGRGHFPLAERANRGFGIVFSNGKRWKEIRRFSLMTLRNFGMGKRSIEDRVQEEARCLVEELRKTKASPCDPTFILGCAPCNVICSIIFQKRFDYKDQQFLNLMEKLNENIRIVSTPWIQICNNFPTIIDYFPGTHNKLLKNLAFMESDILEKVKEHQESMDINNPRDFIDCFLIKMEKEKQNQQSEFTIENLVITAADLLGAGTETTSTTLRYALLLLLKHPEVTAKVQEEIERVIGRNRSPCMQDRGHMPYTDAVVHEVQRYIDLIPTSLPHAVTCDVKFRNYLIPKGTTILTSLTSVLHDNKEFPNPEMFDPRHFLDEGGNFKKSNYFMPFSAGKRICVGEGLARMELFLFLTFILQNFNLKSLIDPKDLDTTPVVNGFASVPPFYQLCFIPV
Pyruvate kinase (Leishmania mexicana), sequence (Q27686 2-499 E452W): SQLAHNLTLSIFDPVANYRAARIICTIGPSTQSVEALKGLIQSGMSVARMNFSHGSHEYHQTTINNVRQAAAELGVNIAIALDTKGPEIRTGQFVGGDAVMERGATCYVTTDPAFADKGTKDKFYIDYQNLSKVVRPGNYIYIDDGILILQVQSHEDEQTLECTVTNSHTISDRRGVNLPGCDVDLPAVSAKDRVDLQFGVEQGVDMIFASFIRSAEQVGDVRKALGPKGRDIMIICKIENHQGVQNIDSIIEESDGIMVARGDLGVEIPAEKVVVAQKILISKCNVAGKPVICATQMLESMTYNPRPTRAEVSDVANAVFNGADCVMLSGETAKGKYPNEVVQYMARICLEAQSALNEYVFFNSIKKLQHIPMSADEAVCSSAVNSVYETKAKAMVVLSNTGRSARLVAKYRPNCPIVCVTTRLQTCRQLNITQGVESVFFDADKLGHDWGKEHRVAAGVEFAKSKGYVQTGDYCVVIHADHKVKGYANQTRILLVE
Pyruvate kinase PKM (Homo sapiens), sequence (P14618 whole entry, looked up): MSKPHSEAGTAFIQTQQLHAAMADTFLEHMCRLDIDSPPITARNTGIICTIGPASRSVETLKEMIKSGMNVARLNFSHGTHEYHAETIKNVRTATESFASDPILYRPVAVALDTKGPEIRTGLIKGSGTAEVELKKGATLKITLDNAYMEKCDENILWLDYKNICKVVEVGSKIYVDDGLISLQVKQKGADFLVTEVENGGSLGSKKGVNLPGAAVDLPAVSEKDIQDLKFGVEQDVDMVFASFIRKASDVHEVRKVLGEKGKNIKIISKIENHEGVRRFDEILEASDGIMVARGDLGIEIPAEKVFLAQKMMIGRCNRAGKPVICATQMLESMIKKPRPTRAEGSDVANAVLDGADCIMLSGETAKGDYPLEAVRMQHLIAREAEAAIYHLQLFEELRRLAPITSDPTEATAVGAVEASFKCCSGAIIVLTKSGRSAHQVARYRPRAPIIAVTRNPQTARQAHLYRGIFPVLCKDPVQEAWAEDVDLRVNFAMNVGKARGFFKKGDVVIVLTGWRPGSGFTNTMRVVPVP

`CCn1c(=O)[nH]c2cc(Cl)c(Cl)cc21`: the Potency entry in [1], in test [2], in [3], in test [4] and in test [5] was “inactive” each time. Further, the result in test [6] was inactive.
As for `O=C(N[C@@H](Cc1ccccc1)C(=O)CCl)OCc1ccccc1`, the results for the Potency in [1] and in [7] were 5.01 µM (active) and 2.51 µM (active), respectively. The Potency result in [3], in [4] and in [5] was “inactive” each time. Besides, in test [6], the outcome was inactive.
`N=C(N)SCCN`: the Potency entry in test [1], in [8], in test [2], in [4] and in test [5] was “inactive” throughout. For the same molecule, the molecule was classed as inactive in test [9] and in [6].
On to `CC(C)NC[C@H](O)COc1ccc(CC(N)=O)cc1`, for which the Potency result in [8], in test [2] and in test [5] was “inactive” in each case. Moreover, the outcome in test [9] and in test [6] was inactive.
Consider `Cn1c(=O)c2[nH]c(-c3ccc(S(=O)(=O)O)cc3)nc2n(C)c1=O`, for which the Potency result in test [1], in test [2], in test [3], in test [4] and in test [5] was “inactive” each time. Moreover, the outcome in [6] was inactive.
For `C=C1C(=O)O[C@@H]2[C@H]3O[C@]3(C)CCC=C(C)CC[C@@H]12`, the Potency entry in [1] is “inactive”.
As for `Cn1c(=O)c2[nH]c(C3CCCC3)nc2n(C)c1=O`, the Potency entry in [8], in [2], in test [3], in [4] and in test [5] was “inactive” throughout. The activation in [10] was -4.29%. Moreover, the call in test [9] and in test [6] was inactive.
As for `CNC(=O)c1cc2c(cn1)[nH]c1ccccc12`, the Potency entry in test [1], in [3], in test [4] and in [11] was “inactive” in each case. In test [6], the molecule was called inactive.
Turning to `CN(C)CCC(c1ccc(Br)cc1)c1ccccn1` (stereo not given), the Potency result in [8] is “inactive”. Further, the outcome in [9] was inactive.
With `C[C@H](NC(=O)/C(C#N)=C/c1ccc(O)c(O)c1)c1ccccc1`, the Potency result in test [1], in [3], in test [4] and in [5] was “inactive” each time. Also, in test [6], the call was inactive.
Take `COc1cc(CC(=O)O)ccc1O`: the Potency result in test [2], in [4] and in [5] was “inactive” each time. In addition, in [6], the molecule was classed as inactive.
With `CCCCCCCCCCC/C=C\C(C)(C)/C=C\CCCC(=O)O`, the Potency result in [2], in [3], in test [4] and in test [5] was “inactive” throughout. In addition, the molecule was classed as inactive in test [6].
Turning to `CC(C)[C@H](NC(=O)OCc1ccccc1)C(=O)N[C@H](C=O)Cc1ccccc1` (Cbz-Val-Phe-aldehyde), the Potency result in [2], in [3] and in test [5] was “inactive” throughout. Also, the outcome in test [6] was inactive.
Consider `Cc1ccc([N+](=O)[O-])cc1S(=O)(=O)N(C)C`, for which the Potency result in test [2], in [3], in [4] and in test [5] was “inactive” each time. Besides, the result in test [6] was inactive.
For `OC[C@H]1O[C@@H](n2cnc3cncnc32)[C@H](O)[C@@H]1O`, the Potency in [8] is 1.26 µM (active). Also, in [9], the outcome was inactive.
As to `NC(=O)CNCCC(c1ccccc1)c1ccccc1`, the Potency result in [2], in test [3] and in test [5] was “inactive” in each case. Moreover, the call in [6] was inactive.
As to `CC1=C(/C=C/C(C)=C/C=C/C(C)=C\C(=O)O)C(C)(C)CCC1`, in test [8], the Potency entry is “inactive”. In addition, in test [9], the result was inactive.
Consider `COc1cc(CNC(=O)CCCCCCC(C)C)ccc1O`, for which the Potency entry in test [2], in test [3], in test [4] and in [5] was “inactive” each time. In addition, the molecule was called inactive in test [6].
For `COc1ccc(C(=O)NCc2cccnc2)cc1C(=O)NCc1cccnc1`, the Potency entry in [2], in [3], in test [4] and in [5] was “inactive” each time. The result in test [6] was inactive.
`CCCn1c(=O)c2[nH]c(-c3ccc(S(=O)(=O)O)cc3)nc2n(CCC)c1=O`: the Potency result in test [2], in [3], in [4] and in test [5] was “inactive” throughout. Moreover, the outcome in test [6] was inactive.
As for `O=S(=O)(c1cccc2c(Cl)cccc12)N1CCCNCC1`, the Potency entry in test [2], in test [4] and in test [5] was “inactive” throughout. Moreover, the outcome in test [6] was inactive.
For the molecule `c1ccc(C2CN3CCSC3=N2)cc1` (stereo not given), the Potency entry in [8] was “inactive”. The result in test [9] was inactive.
Regarding `COc1cc(/C=C(\C#N)C(=O)c2ccc(O)c(O)c2)cc(I)c1O`, the Potency result in test [2], in test [3] and in test [5] was “inactive” throughout. Moreover, in test [6], the outcome was inactive. Besides, the Potency in [11] was 15.8 µM (active).
For the molecule `COc1ccccc1N1CCN(CCN(C(=O)c2ccc(F)cc2)c2ccccn2)CC1`, the Potency result in test [2], in test [4] and in test [5] was “inactive” throughout. The result in [6] was inactive.
`CCCn1c(=O)c2c(ncn2C)n(CCC)c1=O`: in test [10], the activation is 3.52%. Also, the Potency result in [2], in test [3] and in test [5] was “inactive” each time. Moreover, the result in test [6] was inactive.
With `Oc1ccc(Cn2cc[nH]c2=S)cc1`, the Potency entry in test [2], in test [3], in [4] and in test [5] was “inactive” each time. The outcome in test [6] was inactive.
Consider `NC(=O)CC[C@H](N)C(=O)O`, for which the Potency entry in [8] is “inactive”. Besides, the call in test [9] was inactive.
As for `CC(C)(CO)Cc1cc(C(C)(C)C)c(O)c(C(C)(C)C)c1`, the Potency in [10] is 12.6 µM (active). The Potency result in test [2], in [3], in [4] and in test [5] was “inactive” in each case. In test [6], the outcome was inactive.
